The values that follow come from PubChem BioAssay (NCATS).

Records with an inconclusive call do not appear. Entries that show only a call come without a potency. Calls of active or inactive are those of the source. Calls follow the shape of the dose curve; as a rule, active = well fitted cell-killing curve with a large enough effect; inconclusive = small, poorly fitted or top-dose-only effect; inactive = flat fitted curve, though single readings scatter.
Potency is read from the fitted curve at half-maximal effect.

The assay in a line: Cell Viability - LYMP2-019 (AID 973). Also: nearly all actives have a fitted effect of over 55% in size. To be noted: LYMP2-019 lymphoblastoid cell line viability; series mostly up to 92.2 µM. The source says: NIH Chemical Genomics Center [NCGC]
NIH Molecular Libraries Screening Centers Network [MLSCN]
National Institutes of Environmental Health Sciences [NIEHS]
National Toxicology Program [NTP]
We have developed a 1536-well cell-based assay for quantitative high throughput screening (qHTS) against a number of cell lines to determine in vitro cytotoxicity of small molecules. This particular assay uses a human lymphoblastoid cell line (LYMP2-019) purchased from Coriell Institute for Medical Research.
NCGC Assay Protocol Summary:
The CellTiter-Glo luminescent cell viability assay (Promega) is a homogeneous method to measure the number of viable cells in culture. The end point readout of this assay is based on quantitation of intracellular ATP, an indicator of metabolic activity, using the luciferase reaction. Luciferase catalyzes the oxidation of beetle Luciferin to oxyluciferin and light in the presence of ATP. The luminescent signal is proportional to amount of ATP present.
Using the CellTiter-Glo luminescent cell viability assay, the amount of cellular ATP was measured in the lymphoblastoid cell line with complete culture medium following compound treatment for 24 hours. The assay was performed in opaque white Kalypsys 1536-well plates. In the screen, tetraoctylammonium bromide was used as positive control. Library compounds were measured for their ability to cause acute toxicity in the cell line, as reflected by a decrease in intracellular ATP levels, in a concentration-dependent manner. […] AC50 values were determined from concentration-response data modeled with the standard Hill equation.
qHTS protocol for CellTiter Glo lymphoblastoid cellular assay
[Step] [Parameter] [Value] [Description]
1. Reagent; 5 uL; 2500 lymphoblastoid cells/well
2. Time; 5 hr; 37 C incubation
4. Controls; 23 nL; Tetraoctylammonium bromide 6.4pM to 92 uM
5. Time; 24 hr; 37 C incubation
6. Reagent; 5 uL; CellTiter Glo reagent
7. Time; 30 min; Room Temperature
8. Detection; Luminescence; Viewlux plate reader
Keywords: cell viability, cytotoxicity, lymphoblastoid cell line, luminescence, NTPHTS, NTPHTS_NCGC, NIEHS, DSSTox, MLSMR, MLSCN, NIH Roadmap, qHTS, NCGC
Regarding `CCOC(C)=O`, the Potency entry was “inactive”.
`CC1=C2[C@@H]([C@H](C)CC[C@H]2/C=C(\C)C(=O)O)[C@H](O)C1`: the Potency entry is “inactive”.
On to `CCCCCCCC/C=C\CCCCCCCC(=O)O`, for which the Potency entry was “inactive”.
In the case of `Nc1ccn([C@H]2CS[C@@H](CO)O2)c(=O)n1`, the Potency entry was “inactive”.
As to `CCCCC/C=C\C/C=C\CCCCCCCC(=O)O`, the Potency entry was “inactive”.
As to `CC(C)=O`, the Potency entry was “inactive”.
`O=CCCCC=O`: the Potency is 25.1 µM (active).
Regarding `Cc1ccccc1`, the Potency entry was “inactive”.
For `CC(O)CO` (centres undefined), the Potency result is “inactive”.
To `CCOc1ccc2c(c1)C(C)=CC(C)(C)N2` belongs “inactive”; to `O=C(O)CCC(=O)C(=O)O`, “inactive”.
Turning to `IC(I)I`, the Potency result was “inactive”.
As to `O=S(=O)(O)O`, the Potency result is “inactive”.
With `CCCCCCCC(=O)O`, the Potency entry is “inactive”.
